The results in this text go back to ChEMBL document CHEMBL3988442, “University of Dundee, Small-Polar-MMV Screening Library” (2021).

The structures appear in SMILES notation. About 13,000 (27%) of roughly 48,000 compounds showed an effect of 50% or more. The list shows a part of the results.

For the test, the system named is Wolbachia pipientis. As to the kind of experiment: Anti-Wolbachia Cell-Based Screen. It counts as functional. Further details: scale not given: in the data most compounds retested in dose-response had high values. The conditions noted are these: 5 µM.
Take `Cn1cc(N2C[C@@H]3CN(S(=O)(=O)C4CC4)C[C@@H]3C2=O)cn1`: the “Percent Effect” value is -1.09%. On to `CCN1CCN(C(=O)C2CCCc3[nH]ncc32)CC1` (configuration not stated), for which the “Percent Effect” value was -17.44%. With `CC(C)c1noc(CCC(=O)Nc2cc(C(F)(F)F)c[nH]c2=O)n1`, the “Percent Effect” value is listed as -36.07%. In the case of `Cc1ccc(CC(=O)Nc2cc(C(C)C)n[nH]2)cn1`, the “Percent Effect” value is 129.4%. In the case of `NC(=O)c1cc2c(nc1-c1ccoc1)CCC2` it was -15.41%. For `Cc1ccsc1C(=O)N1CCCN(Cc2cscn2)CC1`, the “Percent Effect” value is 92.98%.

On to `O=C(O)CSc1nnc(-c2ccn[nH]2)n1-c1cccc(C(F)(F)F)c1`, for which the “Percent Effect” value was -2.54%.

Turning to `C[C@@H]1CN(C(=O)C2(Cn3cccn3)CC2)CC[C@@]1(O)C1CC1`, the “Percent Effect” value turned out to be 95.17%. For `CNC(=O)[C@@H]1C[C@@H](N)CN1Cc1ccc2cccc(OC)c2n1`, the “Percent Effect” value worked out at -0.1513%. Then `O=C(c1ccc(F)c(F)c1)N1CCCCC1c1nc[nH]n1` (configuration not stated), with 17.06%; and `Cc1ccccc1-n1cc(-c2ccnc(N3CCCC(O)C3)n2)cn1` (configuration not stated), with 107.7%; and `NC(=O)CCn1ccc(NCc2cc(F)ccc2Br)n1`, with -14.37%. With `Cn1cnc2c1C(COCC1CCOCC1)CN(Cc1ccccn1)C2.O=C(O)C(F)(F)F.O=C(O)C(F)(F)F.O=C(O)C(F)(F)F` (configuration not stated), the “Percent Effect” value is recorded as -22.25%. For the compound `COCCNC(=O)NCc1ccc(OC(C)C)c(F)c1`, the “Percent Effect” value was 2.22%. As for `Cn1nccc1-c1ncc2c(c1C(=O)O)CCN(Cc1cccnc1)C2.O=C(O)C(F)(F)F.O=C(O)C(F)(F)F`, the “Percent Effect” value is -4.341%. In the case of `COCCOc1ccnc(-c2noc([C@@H]3CCCN3CC3CC3)n2)c1`, the “Percent Effect” value was -13.12%.

`CN(C)CCN1CC(C(=O)NCc2cccc(-n3cccn3)c2)CC1=O` (configuration not stated): the “Percent Effect” value is recorded as 7.096%. As to `Cc1nc(C2CCN(C(=O)COC(C)C)CC2)cc(N2CCOCC2)n1`, the “Percent Effect” value is on record as 30.46%. With `Cc1cc(C)n(C2CCCN(C(=O)c3cccc4c3OCO4)C2)n1` (configuration not stated), the “Percent Effect” value was found to be 86.78%. In the case of `Cc1nc(CN2CCO[C@H]3CN(C(=O)c4cscn4)C[C@H]32)cs1` it was -19.39%; in that of `Cc1ccc(N2CCCN(C(=O)C(C(C)C)n3cncn3)CC2)nn1` (configuration not stated), 1.391%; in that of `Cn1cc(CN2C[C@@H](NC(=O)c3cscn3)[C@H]3OCCC[C@H]32)cn1.O=C(O)C(F)(F)F.O=C(O)C(F)(F)F`, -10.62%.

Turning to `Cc1ccc2cc(C3(O)CCN(C(=O)CSC(C)C)CC3)ccc2n1`, the “Percent Effect” value was determined as 8.492%.

With `COCc1cc(N2CCc3onc(-c4cccc(OC)c4)c3C2)ncn1`, the “Percent Effect” value is -6.434%. Turning to `O=C(c1ccc2c(c1)CCCC2)N1CCn2ncnc2C1`, the “Percent Effect” value stood at 90.14%.

With `COc1cccc(C(=O)N2CCc3ncnc(C)c3CC2)c1`, the “Percent Effect” value stood at -6.547%. Then `CC1CN(c2ccc(CNC(=O)NCCO)cn2)CCO1` (configuration not stated), with -1.494%; and `Cc1noc2ncc(C(=O)N3CCCC(n4cccn4)C3)cc12` (configuration not stated), with -8.644%. Consider `CCOC(C)c1noc(CN(C)C(=O)c2cc3ccccn3c2)n1` (configuration not stated), for which the “Percent Effect” value was 5.368%.

For the compound `CN1CCOC(CN(C(=O)CCCn2cccn2)c2nccs2)C1` (configuration not stated), the “Percent Effect” value is recorded as 81.94%. On to `Cc1nn(C)c(C)c1CN(C)C(C(=O)O)c1ccc(F)cc1F` (configuration not stated), for which the “Percent Effect” value is 99.54%. For the compound `O=C(CN1CCCC1CC(=O)c1ccccc1)NCc1ccccn1` (configuration not stated), the “Percent Effect” value was found to be 107.5%. Take `COCCN(C)C[C@@H]1CN(C(=O)c2ccoc2)C[C@@H]1CO`: the “Percent Effect” value was -5.57%.

Consider `Cc1cccc(-c2noc(CN3CC(n4cccn4)C3)n2)c1`, for which the “Percent Effect” value was 120.1%. Consider `Cc1nc2c(c(NC(C)C)n1)CCN(C1CCOCC1)CC2.O=C(O)C(F)(F)F`, for which the “Percent Effect” value was -10.52%. In the case of `Cc1[nH]ccc1C(=O)N1CCN(C)C2(CCC(=O)N(C)CC2)C1` (configuration not stated) it was 98.32%; in that of `Cc1noc(C)c1C(=O)N(C)Cc1nc(-c2ccccn2)no1`, -7.046%; in that of `CNc1nc(C2CCCCN2C(=O)COC)nc2c1CN(C)CC2` (configuration not stated), 112%.

`Cl.NC(=O)CCc1cccc(C2CCNCC2)n1`: the “Percent Effect” value amounted to 115.3%. For the compound `N#CC1COCCN1C(=O)c1ccc2[nH]ccc2c1` (configuration not stated), the “Percent Effect” value turned out to be 142.7%. Consider `Cc1cnc(-c2cccc(-c3ccn(CCCO)n3)c2)nc1N(C)C`, for which the “Percent Effect” value stood at 89.78%.

As for `CC(C)n1nc(CN2CCCC2=O)c2c1CN(C(=O)c1ccno1)C2`, the “Percent Effect” value was determined as 92.04%.

Take `Cc1cc(CN2CCN(C(=O)CCc3cccc(F)c3F)CC2)on1`: the “Percent Effect” value is given as -11.44%. `CSC(C)C(=O)N1CCC(Oc2cc(C)ccc2F)(C(=O)O)CC1` (configuration not stated): the “Percent Effect” value is recorded as -19.74%.

`CCOc1ccc(OCC(O)CN2CCN(S(C)(=O)=O)CC2)cc1` (configuration not stated): the “Percent Effect” value amounted to 152.9%. As to `C[C@@H]1CN(C(=O)Nc2cccc(OC(F)F)c2)CC(C(N)=O)O1` (some centres not stated), the “Percent Effect” value is reported as -8.405%. As for `CC1COCCN1Cc1nc(-c2cccs2)no1` (configuration not stated), the “Percent Effect” value turned out to be 6.189%. Then `CCOc1ccc(NC(=O)CN2CCN(c3nccn3C)CC2)cc1`, with 10.39%; and `Cc1nc(N(C)C)nc(C)c1NC(=O)c1ccco1`, with 16.89%. As for `COc1ccc(CN2C[C@@H]3CN(CCO)C[C@@H]3C2=O)cc1`, the “Percent Effect” value was -4.847%.

With `Cn1ncnc1CNC1CCc2cc(Cl)ccc21` (configuration not stated), the “Percent Effect” value stood at -6.658%. As for `CCOCC(=O)N1C[C@H]2CCC[C@@]2(COC)C1`, the “Percent Effect” value was determined as 105.6%. With `Cc1cc(C)c2nc(CNC3CCCNC3=O)cc(O)c2c1` (configuration not stated), the “Percent Effect” value amounted to -9.599%. On to `O=C(NCCSCc1cccs1)C1CCCN(C(=O)N2CCCC2)C1` (configuration not stated), for which the “Percent Effect” value is -5.994%.

As for `Cc1nc(C)n(CC2CCCN2CCCc2nc3ccccc3o2)n1` (configuration not stated), the “Percent Effect” value worked out at 115.5%. Take `Cc1cnc(N2C[C@@H]3[C@@H](C(=O)NC(C)C)CCS(=O)(=O)[C@@H]3C2)nc1`: the “Percent Effect” value is listed as -24.89%. With `CC(C)(C)c1c[nH]c([C@@H]2COCCN2C2CCOCC2)n1`, the “Percent Effect” value is reported as 1.318%. As to `N#Cc1ccccc1CN1CCC(CN2CCOCC2)C1` (configuration not stated), the “Percent Effect” value is reported as 95.83%.

Take `N#Cc1c[nH]c(C(=O)N(Cc2ccc(O)cc2)CC2CC2)c1`: the “Percent Effect” value is reported as -16.08%. As for `CCn1ccnc1CN1CCCC(CO)(CCCc2ccccc2)C1` (configuration not stated), the “Percent Effect” value is given as 6.615%. On to `OC(CN1CCOCC1)c1cc(Cl)ccc1Cl` (configuration not stated), for which the “Percent Effect” value was 1.615%. Consider `COCCCNC(=O)CN1CCCC1c1c(C)nn(C)c1Cl` (configuration not stated), for which the “Percent Effect” value is recorded as -2.309%.

As to `Cc1ccnc(NC(=O)C2CCCO2)c1` (configuration not stated), the “Percent Effect” value turned out to be 0.6753%. Take `Cc1nc2c(c(N(C)C)n1)CCN(C(=O)c1sccc1S(N)(=O)=O)C2`: the “Percent Effect” value is -20.97%. For the compound `C=C(C)COc1cccc(CN(C)C(C)c2ccncn2)c1` (configuration not stated), the “Percent Effect” value was determined as 2.778%. On to `CCn1c(C)nnc1CN(C)C1CCN(CCCOC)C1` (configuration not stated), for which the “Percent Effect” value is reported as 0.6511%. As to `CC1(C)CNC(=O)c2nc(-c3ccccc3)[nH]c2C1`, the “Percent Effect” value is 3.068%. Turning to `CN(Cc1ccco1)C(=O)CN1CCCCC1Cn1cccn1` (configuration not stated), the “Percent Effect” value was 4.659%. Then `NC(=O)C1(c2cnccn2)CCCN1Cc1ccccn1` (configuration not stated), with 123%; and `CC(C)NC(=O)C(C(C)C)n1cnc2cc(F)c(F)cc21` (configuration not stated), with -2.583%. Turning to `Cc1ccccc1S(=O)(=O)NC(=O)CSc1ccc2c(c1)OCCO2`, the “Percent Effect” value is recorded as -12.34%.

Take `Cc1cccc(C2CCCN(C(=O)CN3CCCC3=O)C2)c1` (configuration not stated): the “Percent Effect” value is on record as -1.59%.

Regarding `CCc1ccc2c(c1)C(CCNC(=O)CSC(F)(F)F)C(=O)N2` (configuration not stated), the “Percent Effect” value is given as 2.698%.

On to `CC(CNC(=O)c1nnn(-c2ccccc2)c1C(F)(F)F)N(C)C` (configuration not stated), for which the “Percent Effect” value is 5.891%. Take `CC(C)(C)OC(=O)N1CC(CC(=O)NCc2ccsc2)C1`: the “Percent Effect” value turned out to be -134.2%. In the case of `CC1(C)CN=C(N2CCN(CCCN3CCOCC3)CC2)S1`, the “Percent Effect” value came to 99.8%. Take `COCCn1ccc2cc(NC(=O)N(C)C(C)CSC)ccc21` (configuration not stated): the “Percent Effect” value was 13.09%.

Take `Cc1cc(N2CCN(C(=O)C(C)n3ccnc3C(C)C)CC2)cc(C)n1` (configuration not stated): the “Percent Effect” value is listed as 8.833%. With `Clc1cncc(NCc2cccc(COC3CCOCC3)c2)n1`, the “Percent Effect” value is listed as -1.49%. In the case of `CS(=O)(=O)NCC1CCCN(C(=O)Nc2cccc3ccccc23)C1` (configuration not stated) it was 98.14%. Consider `COCCN1C(=O)[C@]2(CC[C@@H]3CN(C(=O)NC4CCCC4)C[C@@H]32)N=C1C`, for which the “Percent Effect” value is -7.65%.

Take `O=S(=O)(N1CCOCC1)N1CCc2sccc2C1`: the “Percent Effect” value is 7.177%. With `O=C(O)C(F)(F)F.c1coc(COCc2ncn3c2CN(Cc2cccs2)CCC3)c1`, the “Percent Effect” value is listed as 7.487%. With `CCC(CC)NC(=O)NCc1ccnc(-n2ccnc2C)c1`, the “Percent Effect” value was found to be -7.702%.

For the compound `Cc1csc(N(C)C(=O)C2CC(=O)N(c3ccccc3Cl)C2)n1` (configuration not stated), the “Percent Effect” value was 9.936%. For the compound `CC(C(=O)N1CCCC1)S(=O)(=O)Cc1nc(C(C)(C)C)no1` (configuration not stated), the “Percent Effect” value turned out to be 0.9098%. Then `CCC(NC(=O)CC(F)(F)F)c1ccccc1OCC(=O)N1CCCC1` (configuration not stated), with -4.718%.

`Cc1nn(C)c(N(C)C)c1CNCCCN(C)S(C)(=O)=O`: the “Percent Effect” value is -15.04%. In the case of `Cn1cccc1C(=O)N[C@@H]1CN(S(C)(=O)=O)[C@@H]2COC[C@@H]21` it was -0.3534%.

On to `COc1ccc2c(c1)OCC(CNc1cc(N)nc(SC)n1)C2` (configuration not stated), for which the “Percent Effect” value was found to be 101.5%.

For the compound `Cc1cccc(C2(C(=O)NS(=O)(=O)c3cnn(C)c3)CCCC2)c1`, the “Percent Effect” value was -9.611%. Turning to `NC(=O)c1csc(C(=O)N2CCCC(n3ccnc3)C2)c1` (configuration not stated), the “Percent Effect” value is given as 4.502%. Consider `COc1ccc(OC)c(C(C)NC(=O)Nc2nnc(C)s2)c1` (configuration not stated), for which the “Percent Effect” value was -19.71%. In the case of `CCn1ncc2c1C(COCC1CC1)N(Cc1ccccn1)CC2.O=C(O)C(F)(F)F.O=C(O)C(F)(F)F` (configuration not stated) it was 3.009%; in that of `Cc1cc(C(=O)N2CCc3ncnc(N4CCSCC4)c3CC2)[nH]n1`, -7.195%; in that of `Cc1ccc(CNC2(Cc3cc(-c4ccccc4)on3)COC2)o1`, -15.57%. Turning to `c1cnn(CC2CCCN2c2ncnc3sccc23)c1` (configuration not stated), the “Percent Effect” value is -19.57%.

Consider `CN(C)C(=O)N1CC[C@@H](c2ccc3ccccc3c2)[C@H](O)C1`, for which the “Percent Effect” value is reported as 2.148%. As for `Cc1cc(NCc2nnc3n2CCC3)n2nc(C)c(C)c2n1`, the “Percent Effect” value turned out to be 8.542%.

`CS(=O)(=O)N1CC(=O)N(CCCc2ccccc2)CC(O)C1` (configuration not stated): the “Percent Effect” value worked out at 96.22%.

Take `Cc1ccccc1CS(=O)(=O)c1nnc(C(C)NC(=O)OC(C)(C)C)o1` (configuration not stated): the “Percent Effect” value is 85.24%.

Regarding `O=C(C1CCC1)N1CCC2(COCc3cnc(-c4cccnc4)nc32)C1` (configuration not stated), the “Percent Effect” value was -1.349%.
